The panel holds about 83,000 compounds, 20% with a hit somewhere; the sample as a whole holds those more often.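 Each cell line was grown in a 96-well plate and treated with one concentration of compound for 48 hours. Values below 10 were considered active.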 Values without a mark were called inactive. The source made the active and inactive calls.

Test in all cases: NCI-60 one-dose screen, 48 h (100 = growth as untreated, 0 = no growth, -100 = all killed)
Common to all, as to details: 10 µM unless noted

Assay [1] deals with HCT-15 colon.
For assay [2], the system named is HT29 colon.
Assay [3] has as its system SNB-75 CNS.
The test system of assay [4] is SNB-19 CNS.
Assay [5] concerns U251 CNS.
The subject of assay [6] is SK-MEL-5 melanoma.
For assay [7], the system named is LOX IMVI melanoma.
For assay [8], the system named is SK-MEL-28 melanoma.
The subject of assay [9] is SK-MEL-2 melanoma.
Assay [10] has as its system SN12C renal.
Assay [11] concerns UO-31 renal.
Assay [12] concerns TK-10 renal.
Assay [13] concerns ACHN renal.
Assay [14] relates to CAKI-1 renal.
The subject of assay [15] is A498 renal.
The test system of assay [16] is MOLT-4 leukemia.
Assay [17] relates to PC-3 prostate.
Assay [18] deals with UACC-62 melanoma.
Assay [19] relates to EKVX NSCLC.
The subject of assay [20] is CCRF-CEM leukemia.

With `O=C1/C(=C/c2ccc(F)cc2)CN(Cc2cn(CCNc3ccnc4cc(Cl)ccc34)nn2)C/C1=C\c1ccc(F)cc1`, the growth in assay [1] is -60.5% (active); in assay [2], -79.2% (active); in assay [3], 50%; in assay [4] it was -74.4% (active); in [5] it was -91.4% (active); in [6], -100% (active). For the same compound, the growth in assay [7] was -93.8% (active); in assay [8], -79.7% (active); in assay [9], -63.7% (active); in assay [10] it was -75% (active); in [11], -95.8% (active); in assay [12], -20.3% (active). Moreover, the growth is -100% (active) in assay [13], 1.43% (active) in [14], -79.3% (active) in assay [15] and -18.4% (active) in assay [16].
For the compound `CCCCC/C=C\C/C=C/CCCCCCCCNC(=O)Nc1ccc([N+](=O)[O-])cc1`, the growth in [1] was 78%; in assay [2] it was 60.7%; in assay [3] it was 103%; in assay [4], 89.6%; in [17] it was 16.3%; in [6], 103%. The growth in assay [18] is 68.4%; in assay [7], 17.4%; in [8] it was 106%; in [9] it was 119%; in assay [19] it was 79.1%; in assay [10] it was 83.2%. Besides, the growth in [11] is 60.5%; in [12] it was 82.5%; in assay [13], 65.8%; in assay [14], 56.2%; in [15], 83.7%; in assay [16], 43.2%.
Take `COC1(OC)C2(Cl)C=C(c3ccccc3)C1(Cl)C(Cl)=C2Cl` (configuration not stated): the growth in assay [1] is 119%; in assay [2] it was 83.5%; in assay [3], 67%; in assay [4], 102%; in assay [17], 86.2%; in assay [6], 104%. Moreover, the growth in [18] was 96.6%; in assay [7] it was 90%; in assay [8] it was 102%; in assay [9], 87%; in assay [10] it was 104%; in assay [11], 70%. Also, the growth was 106% in [12]; 108% in assay [13]; 92.7% in [14]; 105% in assay [15]; 91% in assay [20]; 74.3% in assay [16].
Regarding `Cc1cc(=O)c2c(C)ccc(C)c2[nH]1`, the growth is 101% in assay [1]; 111% in assay [2]; 101% in assay [3]; 99.8% in [4]; 100% in assay [5]; 110% in assay [6]. Moreover, the growth in [18] is 96.4%; in assay [7], 97.7%; in assay [8] it was 109%; in assay [19] it was 102%; in assay [10], 101%; in [11] it was 86.8%. Also, the growth in [13] is 102%; in assay [14], 108%; in [15] it was 108%; in [20], 102%; in assay [16] it was 100%.
With `COc1cc(/C=C/C(=O)C(=Cc2ccc(F)c(F)c2)C(=O)/C=C/c2ccc(O)c(OC)c2)ccc1O`, the growth in assay [1] was 26%; in assay [2] it was -31.4% (active); in assay [3], 38.3%; in [4], 63.1%; in [17] it was 30.7%; in [6], 40.9%. Moreover, the growth in assay [18] was 32.3%; in assay [7], -82.5% (active); in [8], 36%; in assay [9], 6.91% (active); in assay [19], 72.1%; in assay [11] it was 53.2%. The growth in [12] was 35.5%; in assay [13], 27.3%; in [14], 95.6%; in assay [15], 116%; in assay [20], 9.98% (active); in [16], 12.2%.
On to `COc1ccc(C2CC(c3cc(OC)c(OC)c(OC)c3)=NN2c2ccc(S(N)(=O)=O)cc2)cc1` (configuration not stated), for which the growth is 66.8% in assay [1]; 59.3% in [2]; 33.1% in assay [3]; 74% in assay [4]; 53.2% in assay [5]; 58.2% in assay [6]. Moreover, the growth in assay [7] was 52.9%; in assay [8], 76.9%; in [10] it was 73.7%; in [11], 29.8%; in [12], 66.4%; in [13] it was 76.5%. Further, the growth in [14] was 67.3%; in assay [15] it was 44.5%; in assay [20], 41.3%.
Regarding `COc1cc2cc(Oc3ccc(NC(=O)Nc4cccc(C(F)(F)F)c4)cc3)c(C)nc2cc1OCCN1CCCCC1`, the growth in assay [1] was -81.9% (active); in [2], -81.7% (active); in assay [3] it was -70.3% (active); in [4] it was -55.1% (active); in assay [17], -54.6% (active); in assay [6], -94.1% (active). Besides, the growth in [18] was -74.2% (active); in assay [7], -94.3% (active); in [8], -92.1% (active); in assay [9], -65.9% (active); in assay [19] it was 27.5%; in assay [10], -88.9% (active). Also, the growth in [11] was -92.1% (active); in assay [13], -73.3% (active); in [14], -77.7% (active); in assay [15], 51%; in [20], 1.49% (active); in assay [16], -54.9% (active).
Turning to `Cc1nc(NN)c([N+](=O)[O-])c(NN)n1`, the growth is 105% in assay [1]; 108% in assay [2]; 114% in assay [3]; 109% in assay [4]; 104% in assay [17]; 99.4% in [6]. Moreover, the growth in assay [18] is 97.3%; in assay [7], 111%; in assay [8], 108%; in assay [9], 104%; in [19], 112%; in assay [10], 103%. The growth in [11] was 94.5%; in [12], 118%; in [13] it was 110%; in assay [14], 99.1%; in [15], 142%; in [20] it was -28.1% (active). Also, the growth in assay [16] was 89.6%.
Turning to `CN1CCN(C(=O)OCCOCCOC(=O)N2CCN(C)CC2)CC1`, the growth in assay [1] is 96.3%; in assay [2], 101%; in assay [3] it was 80.8%; in [4] it was 104%; in assay [5], 103%; in assay [6], 104%. The growth is 102% in [18]; 90.9% in assay [7]; 105% in [8]; 100% in [19]; 99.9% in assay [10]; 95.8% in [11]. Also, the growth in assay [12] was 94.5%; in assay [13], 97%; in [14], 131%; in assay [15], 93%; in assay [20], 8.24% (active); in assay [16] it was 52.7%.

For the origin of these results see PubChem BioAssay (NCI).
